The record followed here is PubChem BioAssay AID720489 (Milwaukee Institute for Drug Discovery, 2013).

The nature of the assay: compounds quenching or enhancing NS3h-DNA Cy5 signal – biochemical, ChemBridge library, Cy5-DNA-NS3h complex, artefact control for HCV NS3 helicase inhibitor project, confirmation (AID 720489).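 Further: ratio of compound fluorescence to mean of negative controls so 1 means no interference.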 To be noted: Cy5-dT15 DNA/NS3h fluorescence interference counterscreen; at 100 µM. In general terms: A counterscreen serves to expose hits that act by an unwanted route or on another target.

The list shows a part of the results. Values without a mark were called inactive.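 How the source made its calls: active means fluorescence interference ratio at or below 0.8 quencher or at or above a set limitenhancer; inactive means the rest.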

On to `CCOc1cc(C=C2C(=O)NC(=O)NC2=O)cc(Br)c1OCCOc1ccccc1C`, for which the fluorescence interference ratio was 0.809.
